The term AC50 denotes the concentration giving half of the maximal activity seen.

Values joined by “and” are separate entries in the source; they are usually repeats but may differ in a detail not shown here. Equal values may be shown once. Inconclusive results are not listed. Active and inactive are the calls of the source. How the source made its calls: active means hit-call score of the fitted dose curve at least 0.9, where 1 is the maximum; inconclusive means response in the unintended direction; inactive means score below 0.9.

Test [1] in a line: TOX21_p53_BLA_p4_viability: Viability Assessment in the Tox21 HCT-116 p53 Agonism Beta-lactamase Assay, Phase 4 (AID 2283597).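 Further: hits lower the luminescence signal meaning cytotoxicity.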 A digest of the protocol: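 Cells plated, 5 h pre-incubation; DMSO compounds pinned (217-fold dilution); 16 h, 37C/5% CO2; CCF4-AM 2 h RT; CellTiter-Glo 30 min RT; luminescence read.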
In test [2] the target is Cellular tumor antigen p53 (Homo sapiens) (UniProt P04637). Put plainly: TOX21_p53_BLA_p5_ratio: Tox21 HCT-116 p53 Agonism Beta-lactamase Assay, Ratio, Phase 5 (AID 2283599). A digest of the protocol: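 Beta-lactamase reporter ratio (blue 460 nm over green 530 nm, 405 nm excitation) after 2 h CCF4-AM loading, in HCT-116 cells exposed 16 h at 37 C to compounds pinned at 217-fold dilution. Increases relative to DMSO baseline scored.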
Sequence of Cellular tumor antigen p53 (Homo sapiens) (P04637 whole entry, looked up): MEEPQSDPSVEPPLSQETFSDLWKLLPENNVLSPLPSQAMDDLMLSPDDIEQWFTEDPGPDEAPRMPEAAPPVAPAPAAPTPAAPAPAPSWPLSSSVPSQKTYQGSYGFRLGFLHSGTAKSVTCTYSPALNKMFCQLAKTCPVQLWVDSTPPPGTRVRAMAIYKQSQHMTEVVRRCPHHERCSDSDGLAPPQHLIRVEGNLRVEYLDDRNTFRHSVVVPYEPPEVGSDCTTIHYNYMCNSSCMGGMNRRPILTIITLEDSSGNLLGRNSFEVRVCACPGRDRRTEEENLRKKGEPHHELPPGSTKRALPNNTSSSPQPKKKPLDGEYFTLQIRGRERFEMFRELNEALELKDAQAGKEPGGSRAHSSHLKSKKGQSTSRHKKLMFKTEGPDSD

Test [3] is described as follows: TOX21_p53_BLA_p5_viability: Viability Assessment in the Tox21 HCT-116 p53 Agonism Beta-lactamase Assay, Phase 5 (AID 2283600). A digest of the protocol:
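4000 cells/well; 5 h pre-incubation; DMSO compounds pin-transferred, 217-fold dilution; 16 h, 37C/5% CO2; CCF4-AM 2 h RT; CellTiter-Glo 30 min RT; luminescence.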

The target of test [4] is Cellular tumor antigen p53 (Homo sapiens) (UniProt P04637). Nature of the test: TOX21_p53_BLA_p4_ratio: Tox21 HCT-116 p53 Agonism Beta-lactamase Assay, Ratio, Phase 4 (AID 2283601). A digest of the protocol: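 Signal is the blue/green (460nm/530nm) ratio of cleaved versus uncleaved CCF4-AM substrate, read after 2 h substrate loading. Cells were HCT116 carrying the p53-responsive beta-lactamase reporter, dosed 16 h at 37C, 5% CO2; CellTiter-Glo measured in parallel.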

Test [5] can be described thus: Tanguay_ZF_120hpf_MORT_legacy: (Legacy) Oregon State University Tanguay Lab 120 Hour Post-fertilization zebrafish Assay for Mortality (AID 2283633).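 On AC50: fitted as increase in binary mortality versus DMSO negative control.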 A digest of the protocol:
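5D WT zebrafish, chorion removed 4 hpf; 1 embryo/well from 6 hpf; static exposure to 120 hpf, 28C, dark, sealed. Final DMSO 0.64%. Readout: binary mortality, brightfield, 24 + 120 hpf; DMSO as negative control.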

A short description of test [6]: Tanguay_ZF_120hpf_YSE_legacy: (Legacy) Oregon State University Tanguay Lab 120 Hour Post-fertilization zebrafish Assay for Yolk Sac Edema (AID 2283634).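 On AC50: actives raise the incidence of yolk sac edema above the DMSO baseline.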 A digest of the protocol: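 Dechorionate (pronase, 4 hpf) → place one 6 hpf embryo per well → static compound exposure, sealed and foil-covered, 28C, to 120 hpf → record yolk sac edema as present or absent. Final DMSO 0.64%.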

Test [7] is described as follows: Tanguay_ZF_120hpf_AXIS_legacy: (Legacy) Oregon State University Tanguay Lab 120 Hour Post-fertilization zebrafish Assay for Body Axis Malformation (AID 2283635).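 On AC50: potency for an increased fraction of larvae scored with body axis malformation.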 A digest of the protocol:
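Chorion is removed with pronase at 4 hpf, then single 6 hpf embryos are dosed (final DMSO 0.64%) and held statically at 28C in sealed, foil-covered plates. At 120 hpf body axis malformation is recorded as present or absent.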

Test [8] in a line: Tanguay_ZF_120hpf_EYE_legacy: (Legacy) Oregon State University Tanguay Lab 120 Hour Post-fertilization zebrafish Assay for Eye Malformation (AID 2283636). A digest of the protocol: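 Read-out is binary presence or absence of eye malformation, scored by brightfield microscopy at 120 hpf. Single larvae were exposed from 6 hpf in embryo medium containing 0.64% DMSO, with DMSO as baseline.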

Test [9] is described as follows: Tanguay_ZF_120hpf_SNOU_legacy: (Legacy) Oregon State University Tanguay Lab 120 Hour Post-fertilization zebrafish Assay for Snout Malformation (AID 2283637). A digest of the protocol:
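Snout malformation read as a yes/no call on brightfield images of 120 hpf larvae (Tropical 5D strain). Static exposure began at 6 hpf on dechorionated embryos in 0.64% DMSO, with gain of signal analysed versus DMSO controls.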

The nature of test [10]: Tanguay_ZF_120hpf_JAW_legacy: (Legacy) Oregon State University Tanguay Lab 120 Hour Post-fertilization zebrafish Assay for Jaw Malformation (AID 2283638).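 On AC50: active means more embryos with jaw malformation than DMSO controls.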 A digest of the protocol: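 Steps: dechorionate 4 hpf embryos (pronase); plate 1/well at 6 hpf; add test chemical, 0.64% DMSO final; seal, cover, hold at 28C statically to 120 hpf; score jaw defect presence/absence microscopically. Dead embryos not scored.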

Test [11] can be described thus: Tanguay_ZF_120hpf_OTIC_legacy: (Legacy) Oregon State University Tanguay Lab 120 Hour Post-fertilization zebrafish Assay for Otic Vesicle Malformation (AID 2283639). A digest of the protocol: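 Tropical 5D wild-type zebrafish embryos statically exposed in 0.64% DMSO at 28C until 120 hpf; 5uM trimethyltin chloride as positive control. Otic vesicle malformation scored present/absent by brightfield; dead embryos not scored; gain fitted versus DMSO.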

The nature of test [12]: Tanguay_ZF_120hpf_PE_legacy: (Legacy) Oregon State University Tanguay Lab 120 Hour Post-fertilization zebrafish Assay for Pericardial Edema (AID 2283640).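 On AC50: potency for increased incidence of pericardial edema versus DMSO baseline.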 A digest of the protocol: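 Embryos from wild-type 5D adults were staged, then dosed in 0.64% DMSO. They were kept sealed in the dark at 28C until 120 hpf. Pericardial edema was then recorded as present or absent.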
Test [13] in a line: Tanguay_ZF_120hpf_BRAI_legacy: (Legacy) Oregon State University Tanguay Lab 120 Hour Post-fertilization zebrafish Assay for Brain Malformation (AID 2283641). A digest of the protocol:
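Wild-type 5D larvae, static waterborne exposure to 120 hpf, 28C, 0.64% v/v DMSO. Brightfield scoring of brain defects, binary; dead embryos excluded. Positive ctrl 5uM trimethyltin chloride.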

Test [14] can be described thus: Tanguay_ZF_120hpf_SOMI_legacy: (Legacy) Oregon State University Tanguay Lab 120 Hour Post-fertilization zebrafish Assay for Somite Malformation (AID 2283647). A digest of the protocol:
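Read-out: presence or absence of somite malformation in 120 hpf larvae, gain-of-signal relative to DMSO baseline. Embryos lacked chorion (pronase, 4 hpf) and were exposed statically from 6 hpf at 28C; dead larvae not scored.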

A short description of test [15]: Tanguay_ZF_120hpf_PFIN_legacy: (Legacy) Oregon State University Tanguay Lab 120 Hour Post-fertilization zebrafish Assay for Pectoral Fin Malformation (AID 2283648).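 Further: each larva judged yes or no for fin defect by brightfield with dead larvae skipped.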 A digest of the protocol: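 5D WT zebrafish; pronase dechorionation 4 hpf; 1 embryo/well at 6 hpf; static exposure to 120 hpf, 28C, sealed, foil-covered; final DMSO 0.64% v/v; 5 uM trimethyltin chloride positive control; fin defect scored yes/no.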

Test [16] is described as follows: Tanguay_ZF_120hpf_CFIN_legacy: (Legacy) Oregon State University Tanguay Lab 120 Hour Post-fertilization zebrafish Assay for Caudal Fin Malformation (AID 2283649). A digest of the protocol: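 Binary presence or absence of caudal fin malformation at 120 hpf, read by brightfield microscopy, with DMSO as baseline. Larvae came from 5D wild-type embryos exposed statically from 6 hpf at 28C after pronase dechorionation.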

Test [17] is described as follows: Tanguay_ZF_120hpf_PIG_legacy: (Legacy) Oregon State University Tanguay Lab 120 Hour Post-fertilization zebrafish Assay for Pigmentation Malformation (AID 2283650). A digest of the protocol:
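Pronase dechorionation at 4 hpf; embryos plated at 6 hpf, one per well; static exposure, sealed and foil-covered, 28C, to 120 hpf; pigmentation read by brightfield, binary; DMSO 0.64% baseline, 5uM trimethyltin chloride positive control.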

Test [18] can be described thus: Tanguay_ZF_120hpf_CIRC_legacy: (Legacy) Oregon State University Tanguay Lab 120 Hour Post-fertilization zebrafish Assay for Circulatory Malformation (AID 2283651). A digest of the protocol:
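Dechorionated wild-type 5D zebrafish embryos, one per well, statically exposed from 6 to 120 hpf at 28C with 0.64% DMSO; circulatory malformation scored present/absent by brightfield microscopy at 120 hpf, dead embryos excluded.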

Take `CCCC[C@H]1CN(CC2CCOCC2)C(=O)OC12CCN(C1(C)CCN(C(=O)c3c(C)ncnc3C)CC1)CC2`: the call in test [1], in test [2], in test [3], in test [4], in test [5] and in [6] was inactive. Further, the outcome in test [7], in test [8], in test [9], in test [10], in test [11] and in test [12] was inactive. Besides, the outcome in test [13], in [14], in [15], in test [16], in test [17] and in [18] was inactive.
In the case of `COC(=O)CCC(=O)OC`, the outcome in [1], in test [2], in test [3], in [4], in [5] and in [6] was inactive. Also, the call in test [7], in [8], in test [9], in test [11], in test [12] and in test [13] was inactive. In addition, the call in test [15], in test [16], in test [17] and in test [18] was inactive.
In the case of `S=c1[nH]c2ccccc2s1`, the result in test [1], in test [2], in test [4] and in [5] was inactive. Also, the AC50 in test [6] was 11.7 µM (active); in test [7] it was 36.7 µM (active); in test [8], 42.1 µM (active); in [9], 40.7 µM (active); in test [10], 10.7 µM (active); in test [11] it was 11.2 µM (active). Moreover, the AC50 in test [12] was 37.6 µM (active); in test [13] it was 40.7 µM (active); in test [14], 44.5 µM (active); in test [15], 10.4 µM (active); in test [16], 31.9 µM (active); in test [17], 39.6 µM (active).
As for `CC(C)(C)c1ccccc1`, the call in test [1], in [2], in test [3], in test [6], in [7] and in test [8] was inactive. In addition, the call in [11], in [12], in [14], in test [15], in [16] and in test [18] was inactive. Also, the concentration at half-maximal activity (AC50) is 13.1 µM (active) in test [5] and 5.01 µM (active) in [9].
`O=C1OC(c2ccc(O)cc2)(c2ccc(O)cc2)c2ccccc21`: the outcome in test [1], in test [2], in [3], in test [4], in [5] and in test [6] was inactive. Moreover, the outcome in [7], in test [8], in test [9], in [10], in [12] and in test [14] was inactive. For the same molecule, the molecule was classed as inactive in test [15], in test [16], in test [17] and in [18].
`NCCOCCOCCN`: the outcome in [1], in test [2], in [3], in test [4], in [5] and in [6] was inactive. For the same molecule, the result in [7], in [9], in [10], in [11], in test [12] and in [13] was inactive. The outcome in test [14], in [15], in test [16] and in [18] was inactive.
Turning to `Nc1nc(Cl)nc2c1ncn2[C@H]1C[C@H](O)[C@@H](CO)O1`, the result in test [1], in test [3], in [5], in [6], in test [7] and in test [8] was inactive. Moreover, the molecule was called inactive in [9], in test [10], in [11], in test [12], in test [13] and in test [14]. Also, the result in test [15], in [16] and in test [18] was inactive. Moreover, the concentration at half-maximal activity (AC50) in [2] is 455 nM (active) and 793 nM (active); in [4] it was 244 nM (active) and 886 nM (active).
`O=C1c2c(O)cccc2Cc2cccc(O)c21`: the result in [1], in [2], in test [3], in test [4], in [5] and in test [6] was inactive. Moreover, the result in test [7], in test [8], in test [9], in test [10], in test [11] and in test [12] was inactive. The call in test [14], in [16], in [17] and in test [18] was inactive.

Source of the values: PubChem BioAssay (EPA / NIEHS).
